Screening results as filed in PubChem.
S2 tox: cell viability loss in ATXN counter-screen. Potency, µM (titrated, usually from 56.7 µM), hits mostly cytotoxic. S2 cells (HEK-293 line with an ATXN2-luciferase reporter) viability, CellTiter-Fluor protease fluorescence, 24 h. 0.49% of 400,000 active. AID 651635; note: nearly all actives have a fitted effect of over 40% in size
TGFb SMAD3 inh: blocks TGF-b signaling; 1.2% of 410,000 active; Potency, µM (series often up to 46.1 µM), for inactives: top-dose activity, negative = inhibition, actives largely listed as inhibitors; HepG2 CAGA-GFP TGF-b/SMAD3 reporter, GFP fluorescence, 18 h; TGF-beta stimulated, 500 pg/mL final; AID 588855; note: % is set by controls: 0 for no effect and ±100 for the full control effect; nearly all actives have a fitted effect of over 65% in size
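Smad-responsive CAGA-GFP expression was quantified in HEPG2 cells exposed to compounds and 500 pg/mL final TGF-beta for 18 h at 37 degrees C; unstimulated wells defined full inhibition.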
GLP-1R inv ag: acts as inverse agonist at human GLP-1 receptor | P43220 | HEK293 GLP-1R CRE-luciferase, luminescence, 24 h; GLP-1R form is constitutively active | Potency, µM (highest dose often 38.3 µM), for inactives: at the top dose activity change, negative = inhibition, usual class: inhibitors | 1.6% of 410,000 active; note: % is set by controls: 0 for no effect and ±100 for the full control effect; nearly all actives have a fitted effect of over 55% in size
Target sequence (P43220 whole entry, looked up): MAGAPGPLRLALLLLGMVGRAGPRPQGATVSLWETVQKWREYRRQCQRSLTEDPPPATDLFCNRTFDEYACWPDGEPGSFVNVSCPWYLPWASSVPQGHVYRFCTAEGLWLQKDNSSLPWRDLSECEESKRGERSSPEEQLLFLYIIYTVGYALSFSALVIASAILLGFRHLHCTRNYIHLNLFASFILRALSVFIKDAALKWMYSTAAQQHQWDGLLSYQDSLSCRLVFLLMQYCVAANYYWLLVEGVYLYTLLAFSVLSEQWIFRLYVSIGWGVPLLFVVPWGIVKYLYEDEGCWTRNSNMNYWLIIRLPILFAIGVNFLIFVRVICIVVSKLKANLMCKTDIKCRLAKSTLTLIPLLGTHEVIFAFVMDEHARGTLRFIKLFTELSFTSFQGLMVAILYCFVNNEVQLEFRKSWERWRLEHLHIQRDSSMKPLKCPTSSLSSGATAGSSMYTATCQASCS
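Cells are plated, allowed 12 hours at 37 deg C, then treated with compounds for 24 hr before luciferase detection reagent is added and luminescence is read after 12 min at room temperature. The HEK293 line carries constitutively active GLP-1R with a cAMP-responsive reporter.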
ATXN2 expr inh: inhibitors of ATXN2 expression. HEK-293 ATXN2-luciferase reporter, luminescence, 24 h. Potency, µM (doses to about 57 µM), without a hit: at the highest dose activity change, negative = inhibition, hits mostly inhibitors. 0.72% of 360,000 active; note: % is set by controls: 0 for no effect and ±100 for the full control effect; nearly all actives have a fitted effect of over 55% in size
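qHTS (up to 57 uM final) was run with 24 h compound exposure of reporter cells at 37 °C. Each well was multiplexed: SteadyGlo luminescence measured ATXN2-luciferase expression after a fluorogenic Gly-Phe-AFC viability readout (25 uM final).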
HepG2 tox-1: counter-screen for TGF-b inhibitors: cytotoxicity in HepG2 cells; AID 588856; 0.76% of 410,000 active; HepG2 CAGA-GFP viability, ATP luminescence, 18 h; Potency, µM (highest dose often 46.1 µM), without a hit: at the highest dose activity change, negative = cytotoxicity, hits mostly cytotoxic
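CellTiter-Glo luminescence gave cytotoxicity after 18 hours at 37 degrees C. The cells were HepG2 CAGA-GFP in 1% FBS DMEM, stimulated with 500 pg/mL TGF-beta after compound addition. %Activity was normalised to no-cell wells (complete cell-killing) and DMSO (no toxicity), and curves were fitted and classified.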
GLP1R ag: agonists of human GLP-1 receptor | HEK293 GLP-1R CRE-luciferase, luminescence, 4-6 h; cells express a hypersensitive GLP-1R form | 0.007% of 380,000 active | P43220 | Potency, µM (titrated, usually from 45.6 µM), for the others: at the top dose activation, actives largely listed as activators; note: % of control where 0% means no effect
TGFb confirm: TGF-b pathway inhibition, cherry-pick retest; shares compounds with TGFb SMAD3 inh; HepG2 CAGA-GFP TGF-b reporter, GFP fluorescence, 18 h; cells stimulated with TGF-beta, 500 pg/mL; Potency, µM (top dose mostly 46.1 µM), for inactives: at the highest dose activity, negative = inhibition, usual class: inhibitors; 63% of 1,600 active; note: % is set by controls: 0 for no effect and ±100 for the full control effect; nearly all actives have a fitted effect of over 65% in size
HepG2 tox-2: HepG2 cytotoxicity, TGF-b inhibitor counterscreen. shares compounds with TGFb SMAD3 inh. HepG2 CAGA-GFP viability, ATP luminescence, 18 h; cells stimulated with TGF-beta, 500 pg/mL. Potency, µM (titrated, usually from 46.1 µM), inactives show top-dose activity, negative = cytotoxicity, hits mostly inhibitors. 27% of 1,600 active; note: % is set by controls: 0 for no effect and ±100 for the full control effect; nearly all actives have a fitted effect of over 70% in size
TGFb CCL64 inh: TGF-b inhibition, CCL64 orthogonal assay; 41% of 1,600 active; AID 720536; CCL64 CAGA-GFP reporter, TGF-b stimulated, GFP fluorescence, 18 h; shares compounds with TGFb SMAD3 inh; Potency, µM (doses to about 46.1 µM), without a hit: at the top dose activity, negative = inhibition, actives largely listed as inhibitors; note: nearly all actives have a fitted effect of over 65% in size
COP TGFb inh: TGF-b inhibition validated with COP promoter. shares compounds with TGFb SMAD3 inh. HepG2 COP-GFP TGF-b reporter, GFP fluorescence, 18 h; cells stimulated by added recombinant TGF-beta. Potency, µM (top dose mostly 46.1 µM), without a hit: at the top dose activity, negative = inhibition, actives largely listed as inhibitors. 3% of 1,600 active. AID 720537; note: nearly all actives have a fitted effect of over 70% in size
* hit, by the source's call; i = inactive; u = inconclusive; x = no result given. Rows were chosen to be rich in hits. Some 3.7% of all compounds tested hit in one or more screens of this group. Calls come from the whole dose curve; as a rule, active = well fitted curve in the direction sought with a large enough effect; inconclusive = small, poorly fitted or top-dose-only effect, or another doubt; inactive = no such curve, though single readings can be large; an effect the other way counts as inactive or inconclusive. Potency is the fitted concentration of half-maximal effect.

SMILES | S2 tox | TGFb SMAD3 inh | GLP-1R inv ag | ATXN2 expr inh | HepG2 tox-1 | GLP1R ag | TGFb confirm | HepG2 tox-2 | TGFb CCL64 inh | COP TGFb inh
C=C[C@@H]1c2cc(C)ccc2N(S(=O)(=O)c2ccc(C)cc2)[C@H](c2ccc(C(C)(F)F)cc2)C1(C#N)C#N | x | -12.3% | x | x | -6.2% | x | x | x | x | x
COc1ccc(-c2c(C(F)(F)F)[nH]n3c(=O)cc(-c4ccccc4)nc23)cc1 | x | u | -20.8% | -3.5% | -61.8% | -0.8% | 16.4µM* | 16.4µM* | 8.2µM* | 33.6%
O=C(N/N=C/c1cccc2nccnc12)c1ccccc1O | i | -5.9% | u | u | -18.9% | -1.8% | x | x | x | x
COc1cccc(CNC(=O)c2cnn(-c3ncc4c(n3)-c3ccccc3CCC4)c2C)c1OC | i | x | x | x | x | x | x | x | x | x
O=C(N/N=C/c1cc(Cl)ccc1O)c1ccccc1Br | i | u | u | 3.16µM* | -29.0% | -5.1% | u | u | u | -1.9%
CCOC(=O)c1cc([N+](=O)[O-])sc1NC(=O)c1ccc(S(=O)(=O)N2CC3(C)CC2CC(C)(C)C3)cc1 (stereo not drawn) | u | u | u | -24.7% | 5.7% | -21.7% | u | u | u | -8.0%
COc1ccccc1Cc1c(-c2ccco2)nc2ccc(C)cn12 | u | 10µM* | 11.7% | -18.6% | -17.3% | 1.3% | 16.4µM* | u | u | 49.3%
COc1ccc([C@H]2C[C@H](n3cc(-c4ccc(F)cc4)nn3)[C@@H](O)CN2Cc2cccs2)cc1 | i | -0.8% | -16.0% | -14.3% | -25.7% | 8.6% | x | x | x | x
O=S(=O)(c1cccs1)N1CN(Cc2ccc(Cl)cc2)c2nc3ccccc3nc21 | i | -5.7% | 0.6% | 18.3% | -3.9% | -4.8% | x | x | x | x
O=C(Nc1cc(S(=O)(=O)N2CCCCC2)ccc1O)c1ccccc1NS(=O)(=O)c1ccc(F)cc1 | i | 17.8µM* | u | u | -31.8% | 1.2% | 16.4µM* | u | u | 74.1%
CC1CCCN(S(=O)(=O)c2ccc(S(=O)(=O)NC(C)c3cccs3)cc2)C1 (stereo not drawn) | i | u | u | -7.1% | -14.9% | 7.8% | u | -10.7% | 3.0% | -4.3%
Cc1ccc(CNc2ccc(O)cc2)cc1 | i | 10µM* | 215.7% | 7.0% | -102.8% | u | 23.1µM* | u | u | u
O=C(COCCOCCOCC(=O)Nc1c(I)cc(I)c(C(=O)O)c1I)Nc1c(I)cc(I)c(C(=O)O)c1I | i | x | x | 11.5% | x | -2.9% | x | x | x | x
NC(Cc1ccc(C(F)(F)F)cc1)c1csc(Nc2ccccn2)n1 (stereo not drawn) | u | -6.0% | u | -26.2% | -41.8% | 9.3% | x | x | x | x
C(=C\c1nc2ccccc2nc1/C=C/c1ccc2c(c1)OCO2)/c1ccc2c(c1)OCO2 | x | 19.9% | x | x | -2.1% | x | x | x | x | x
CCCOc1ccc(C(O)C(CN2CCOCC2)c2ccccc2)cc1 (stereo not drawn) | i | 7.5% | u | -1.3% | 1.7% | -9.2% | x | x | x | x
COc1cc(C(CC(=O)Nc2cccc(C(C)=O)c2)N2Cc3ccccc3C2=O)cc(OC)c1OC (stereo not drawn) | i | -10.9% | 10.5% | -3.6% | -35.4% | 15.8% | x | x | x | x
CCN(CC)C(=O)[C@H]1C[C@H](CC(=O)NC/C=C(\C)CCC=C(C)C)C(=O)N2CCc3c([nH]c4cc(CCC(=O)N(C)C)ccc34)[C@]12C | u | 12.6µM* | u | u | -22.8% | 7.6% | 23.1µM* | u | u | 55.0%
Cc1cccc(/C=C(\c2nc3ccccc3[nH]2)S(=O)(=O)c2ccccc2)c1 | u | 10µM* | 5.01µM* | u | -91.6% | 0.2% | 4.61µM* | 4.61µM* | 5.8µM* | u
COc1ccc2c(c1OC)C(=O)OC2Nc1nc(-c2ccc(-c3ccccc3)cc2)cs1 (stereo not drawn) | i | 7.08µM* | 13.7% | 103.1% | -12.1% | 6.2% | 23.1µM* | -17.3% | u | -2.2%
O=C(NCCCN1CCN(c2ccc(F)cc2)CC1)c1cc2c(Cl)nc3ccccc3c2s1 | i | -15.6% | 5.9% | 3.4% | -5.0% | 5.1% | x | x | x | x
COc1cc(-c2noc(C)c2/C=C/c2cccc([N+](=O)[O-])c2)cc(OC)c1OC | u | 12.6µM* | u | u | -19.1% | -4.5% | u | -27.5% | u | -10.7%
O=C(CSc1nc(-c2cccs2)cc(C(F)(F)F)n1)Nc1ccccc1Cl | i | -15.7% | 3.0% | -4.7% | 7.6% | -0.2% | x | x | x | x
O=C(COC(=O)c1ccccc1)Nc1ncc([N+](=O)[O-])s1 | i | -23.6% | 16.2% | 19.0% | -9.1% | -9.3% | x | x | x | x
COCCN1C(=O)c2[nH]nc(-c3ccccc3O)c2C1c1ccc(OC)cc1 (stereo not drawn) | i | 4.6% | 32.7% | 0.7% | 5.7% | 20.3% | x | x | x | x
Cc1cc(C)c2c(c1)cc(C)c1nnc(SCC(=O)Nc3ccc(S(=O)(=O)N4CCCCC4)cc3)n12 | i | u | -21.0% | 11.9% | 12.8% | 4.8% | 18.4µM* | -11.7% | -21.5% | -0.2%
